Experimental data reported in PubChem BioAssay (NCI).
The panel holds about 79,000 compounds, 15% with a hit somewhere; the sample as a whole holds those more often. A number with no mark means an inactive call. Calls of active or inactive are those of the source. Rule as the data show it: active = growth inhibition above about 70%; inactive = the rest.

Tests used:
[1] = NCI Yeast Anticancer Drug Screen. Data for the rad50 strain (AID 155);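 also: 0% = growth of vehicle-only cultures of the same strain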; details: S. cerevisiae rad50 strain growth inhibition; at 50.0 µM; stronger effect = higher value
Outline: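 Relative growth inhibition (compound vs vehicle) was measured in yeast with a defined repair-gene alteration.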

[2] = NCI Yeast Anticancer Drug Screen. Data for the mec2-1 strain (AID 157); details: S. cerevisiae mec2-1 strain, at 50.0 µM, stronger effect = higher value
Outline: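 Strain: mec2-1 (DNA repair/cell cycle alteration). Compound exposure, then growth measured; inhibition expressed relative to vehicle.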

[3] = NCI Yeast Anticancer Drug Screen. Data for the sgs1 mgt1 strain (AID 161);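 also: 0% = growth of cultures given vehicle only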; details: S. cerevisiae sgs1 mgt1 strain, at 50.0 µM, stronger effect = higher value
Outline: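 Test agents were incubated with a DNA-repair-mutant yeast strain. Growth was then read and compared against vehicle-treated controls.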

[4] = NCI Yeast Anticancer Drug Screen. Data for the cln2 rad14 strain (AID 165);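 also: 0% = growth equal to vehicle treated cultures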; details: S. cerevisiae cln2 rad14 strain, at 50.0 µM, stronger effect = higher value
Outline: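 Compounds are applied to the cln2 rad14 yeast strain, and growth is then compared with that of vehicle-treated cultures to give inhibition.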

[5] = NCI Yeast Anticancer Drug Screen. Data for the bub3 strain (AID 167); details: S. cerevisiae bub3 mutant strain, at 50.0 µM, stronger effect = higher value
Outline: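 Screening used yeast with an engineered genetic alteration affecting cell cycle control. Compound-exposed cultures were compared with vehicle cultures, and reduced growth was taken as inhibition.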

[6] = NCI Yeast Anticancer Drug Screen. Data for the mlh1 rad18 strain (AID 175); details: S. cerevisiae mlh1 rad18 strain growth inhibition; at 50.0 µM; stronger effect = higher value
Outline: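 Read-out is yeast growth inhibition, calculated against vehicle-only controls. The compound was applied to a strain engineered with DNA damage repair alterations.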

Structure (SMILES) | growth inhibition [1] | growth inhibition [2] | growth inhibition [3] | growth inhibition [4] | growth inhibition [5] | growth inhibition [6]
NC(=O)C(=O)c1cc(Cl)c(Cl)c(Cl)c1Cl | -12.3% | -13.5% | 12.4% | -9% | -5.15% | -4.15%
COC(=O)c1cc(Cl)ccc1OCC(=O)NCc1ccc(Cl)cc1 | 9.1% | -3.3% | 11.8% | -5.85% | -26.1% | 12.1%
O=[N+]([O-])c1ccc(C=NC23CC4CC(CC(C4)C2)C3)cc1 | -8.05% | -11.1% | -0.35% | 14.2% | 5.55% | -3.9%
S=C1SCN(c2ccc(Br)cc2)CN1c1ccc2[nH]c(=S)sc2c1 | 10.6% | 15.3% | 26.1% | 0.45% | 12.1% | 5.65%
C/C(CC(=O)Nc1ccc(Cl)c(Cl)c1)=N/NC(=O)C[N+](C)(C)C | -9.25% | -14.7% | -6.3% | 26.6% | -14.8% | -6.1%
O=C(NCCCC1NC(=O)/C(=C(O)/C=C/C=C/c2ccccc2)C1=O)OCc1ccccc1 (stereo unspecified) | 38.4% | -1.65% | 17.1% | -2.75% | 0.25% | 21.8%
Cc1cc([N+](=O)[O-])c(C)c(Br)c1C | -8.45% | -20.2% | -37.7% | 4.65% | -38.5% | -0.85%
C/C=C(/C)C(=O)O[C@H]1C[C@@H]2[C@@H](O)c3occ(C)c3C[C@]2(C)[C@@H](C)C1 | 91% (active) | 92.4% (active) | 91.6% (active) | 90% (active) | 90.8% (active) | 90.2% (active)
CS(=O)(=O)Oc1ccccc1OS(C)(=O)=O | 7.95% | 8.85% | -14.3% | -27.1% | 2.6% | -9.65%
O=C(O)/C=C/C1CCCCC1 | 26.4% | 14.3% | 3.95% | 4.35% | -6.4% | 21.2%
COC(=O)Nc1cccc(-c2nc3ccc(NC(=O)OC)cc3c(=O)n2-c2ccccc2)c1 | -26.3% | -16.9% | -22.6% | 8.55% | -15.8% | 5%
COC(=O)[C@@]1(C)/C(=N/NS(=O)(=O)c2ccc(C)cc2)CCC[C@@H]1C | 11.4% | -23% | -7.15% | 3.05% | -1.4% | -1.85%
O=C(COc1ccc2c(=O)cc(-c3ccc(Cl)cc3)oc2c1)N1CCN(c2ccccc2)CC1 | 9.15% | 7.05% | -8.8% | 29.1% | 3.95% | 10.9%
CSC1=C(c2ccc(Cl)cc2)SC(N2CCCCC2)N1c1ccc([N+](=O)[O-])cc1 (stereo unspecified) | 0.55% | -0.05% | 1.7% | 5.2% | 5.4% | 4.9%
COC1/C=C\OC2(C)Oc3c(C)c(O)c4c(O)c(c5[nH]cnc5c4c3C2=O)NC(=O)/C(C)=C\C=C\C(C)C(O)C(C)C(O)C(C)C(OC(C)=O)C1C (stereo unspecified) | 12.1% | 3.8% | 24% | 28.2% | 17.1% | 21.4%
C=C(c1ccccc1)C1(O)CCCCC1N(C)C (stereo unspecified) | -24.4% | -13.8% | 0.7% | -12.3% | 10.9% | 12.4%
CSCCCCCSC | 0.6% | -27.1% | -25.3% | 0.45% | -3.75% | 0.55%
CN(C)C1=NC(NCc2ccccc2)(N(C)C)OC(N(C)C)=N1 (stereo unspecified) | 1.95% | 4.9% | 0.55% | 8.7% | 13.7% | 15.5%
CSC1=C(C#N)C(=O)N(c2ccc(C)cc2)C(=O)C1C#N (stereo unspecified) | 26.1% | 12.2% | 31.1% | 24.4% | 5.5% | 20.3%
O=C(NO)C(=O)NO | -0.65% | -2.95% | -1.9% | -19.4% | -20% | -16.8%
CC(=O)Oc1cc(Cl)c(Cl)cc1Cl | 19.9% | 29.9% | -5.65% | -30.4% | -16.4% | -2.1%

Structure (SMILES) | growth inhibition [1] | growth inhibition [2] | growth inhibition [3] | growth inhibition [4] | growth inhibition [5] | growth inhibition [6]
CCN(CC)CCn1[nH]c2c3ccc(=O)cc3sc3c(NCCN)ccc1c32 | 13.3% | -3.35% | -12.7% | -5.55% | 2.5% | -2.4%
O=C1Cc2c(-c3ccccc3)cc(-c3ccccc3)nc2-c2ccccc2N1 | -4.2% | 39.2% | 39% | 25.7% | 29.2% | 41.2%
CCCCOc1ccc(Nc2c(C(=O)O)cnc3cc4c(cc23)OCO4)cc1 | -11.1% | 3.25% | -13.7% | 5.4% | -4.85% | 18.4%
O=C(O)c1ccccc1CC(C(=O)O)C(=O)O | 14.8% | 4.05% | 3% | 7.95% | -0.6% | 6.15%
C[Si](C)(C)C#CC(O)CS(=O)c1ccccc1 (stereo unspecified) | -19.5% | -19.4% | -13.3% | -3.7% | -6.45% | -17.1%
CCC(CC)C(=O)NC(O)C(Cl)(Cl)C(C)Cl (stereo unspecified) | 3.8% | 27.1% | 0.55% | 20.3% | 6.65% | 14.6%
O=C(NNc1ccccc1)c1ccc(Cl)cc1Cl | 3.5% | -9.4% | 50% | -0.05% | 50.4% | 34.9%
CCCCCCCCCCS(C)(=O)=O | -19.4% | -3.95% | -7.25% | -16.4% | -24.9% | -24.6%
CCOC(=O)C(C(=O)CC)=P(c1ccccc1)(c1ccccc1)c1ccccc1 | 3.35% | 17.4% | -20.1% | -9.4% | -9.9% | 23.2%
CSc1ccc([C@@H](O)[C@H](CO)NC(=O)C(Cl)Cl)cc1 | 72.9% (active) | 90.2% (active) | 88.4% (active) | 31.6% | 74.1% (active) | 47.6%
Cc1ccc(N=C2c3cc([N+](=O)[O-])ccc3-c3ccc([N+](=O)[O-])cc32)cc1 | 15.1% | -10.1% | 0.35% | -18.1% | -4% | -2.25%
CC(C)c1ccc(/C=C/C(=O)c2ccc([N+](=O)[O-])cc2)cc1 | 9.75% | 2.2% | 11.7% | -13.3% | 20.9% | 3.15%
COc1cc(Nc2nc3cc(C(F)(F)F)ccc3nc2-c2ccccc2)cc(OC)c1OC | 15.4% | -4.8% | -26.4% | -11.8% | -10.4% | -23.9%
FC1=C2C3CCC(C3)C2C1(F)F (stereo unspecified) | 12.1% | 4.1% | 20.1% | 16.9% | 2.7% | 17.1%
Cc1c([N+](=O)[O-])cc2c(c1[N+](=O)[O-])C(C)(C)C(C)CC2(C)C (stereo unspecified) | 1.2% | -15.8% | 6.45% | -15% | 45.7% | -10.9%
C=C1CC(CCCCC2CC(=C)C(=O)O2)OC1=O (stereo unspecified) | 1.45% | -15.8% | -8.1% | -104% | -12.7% | -24.6%
Cn1c2cc3ccccc3cc2nc2cc3c(cc21)c(Cl)c(=O)c1ccccc13 | 10% | -3% | 12.8% | 5.85% | -4.45% | -2.35%
CCc1c(O)nc(Nc2nc3ccccc3[nH]2)[nH]c1=O | -34.4% | -21.8% | -21.4% | -23.5% | -33% | -56.5%
CCCCCOC(C)(OCCCCC)OCCCCC | 7% | 13.6% | -4.2% | 2.8% | 9.6% | 7.5%
CC1=C(c2ccccc2)C(c2ccccc2)c2ccccc21 (stereo unspecified) | 17.3% | 26.7% | 33.6% | 51.4% | 54.4% | 85.6% (active)
